Binding signal data for one sequence are collected here from PMC7862700, “An all-to-all approach to the identification of sequence-specific readers for epigenetic DNA modifications on cytosine”.

Holding throughout (assay): DAPPL (digital affinity profiling via proximity ligation, sequencing); 10 mM Tris-HCl pH 7.5, 50 mM NaCl, 1 mM DTT, 4% glycerol, room temperature, 30 min; GST-TFs on glutathione beads, 16-mer random dsDNA library, 0.1% formaldehyde crosslink after washing; high values mean tight binding
For test [1], the target named is T1, FEV (Homo sapiens, UniProt Q99581 1-238).
T1 sequence: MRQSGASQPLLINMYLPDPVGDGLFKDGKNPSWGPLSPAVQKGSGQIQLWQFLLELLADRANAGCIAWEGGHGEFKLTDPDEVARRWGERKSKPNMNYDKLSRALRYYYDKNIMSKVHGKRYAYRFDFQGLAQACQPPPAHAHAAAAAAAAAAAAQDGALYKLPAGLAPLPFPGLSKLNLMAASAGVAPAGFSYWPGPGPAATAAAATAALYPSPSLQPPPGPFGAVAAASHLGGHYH
The following applies: protein: recombinant; tags: N-terminal GST; dsDNA, one strand shown. The method, boiled down: (§1)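 Human transcription factors fused to GST were expressed in yeast, captured on glutathione beads, given DNA barcodes and pooled with a GST-only negative control. Pools were incubated with 200 nmole of a 16-mer random double-stranded DNA library in Tris/NaCl/DTT/glycerol buffer at room temperature for 30 min. They were then washed, crosslinked with 0.1% formaldehyde, proximity-ligated (BsaI/T4 ligase, 1 h, 37 °C), PCR-amplified and sequenced on an Illumina NextSeq500. Binding signal is each 6-mer's read frequency for a factor divided by its frequency for the GST control.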

Test [2] concerns the target ETV5 (Homo sapiens, UniProt P41161 1-510). The note with it: protein: recombinant; tags: N-terminal GST; dsDNA, one strand shown. Put shortly:
as §1

The target in test [3] is HSF1 (Homo sapiens, UniProt Q00613 1-529). The note with it: protein: recombinant; tags: N-terminal GST; chain copies: 3; dsDNA, one strand shown. The method, boiled down:
as §1

Test [4] concerns the target T2, SPIC (Homo sapiens, UniProt Q8N5J4 1-248).
T2 sequence: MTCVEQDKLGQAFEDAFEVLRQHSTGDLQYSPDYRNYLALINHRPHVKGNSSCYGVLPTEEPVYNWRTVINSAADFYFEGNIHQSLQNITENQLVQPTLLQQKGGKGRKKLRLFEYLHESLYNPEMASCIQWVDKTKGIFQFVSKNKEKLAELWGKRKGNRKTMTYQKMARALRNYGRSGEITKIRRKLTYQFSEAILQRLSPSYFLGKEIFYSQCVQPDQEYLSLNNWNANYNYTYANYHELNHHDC
The following applies: protein: recombinant; tags: N-terminal GST; dsDNA, one strand shown. Put shortly: as §1

For test [5], the target named is ELF4 (Homo sapiens, UniProt Q99607 1-663). The following applies: protein: recombinant; tags: N-terminal GST; dsDNA, one strand shown. Put shortly: as §1
Test [6] deals with T3, ELK4 (Homo sapiens, UniProt P28324-2 1-405).
T3 sequence: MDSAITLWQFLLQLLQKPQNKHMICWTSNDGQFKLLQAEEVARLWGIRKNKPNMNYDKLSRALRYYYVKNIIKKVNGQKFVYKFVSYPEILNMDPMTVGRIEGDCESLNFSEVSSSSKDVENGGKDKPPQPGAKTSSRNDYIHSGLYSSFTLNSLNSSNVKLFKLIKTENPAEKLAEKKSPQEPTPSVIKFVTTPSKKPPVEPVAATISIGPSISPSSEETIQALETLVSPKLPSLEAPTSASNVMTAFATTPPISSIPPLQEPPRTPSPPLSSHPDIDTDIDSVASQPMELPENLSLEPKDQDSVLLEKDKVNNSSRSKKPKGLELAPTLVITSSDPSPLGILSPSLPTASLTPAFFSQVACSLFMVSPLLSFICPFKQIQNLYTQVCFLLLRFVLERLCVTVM
The following applies: protein: recombinant; tags: N-terminal GST; dsDNA, one strand shown. Put shortly:
as §1

In test [7] the target is T4, ETV2 (Homo sapiens, UniProt O00321 1-342).
T4 sequence: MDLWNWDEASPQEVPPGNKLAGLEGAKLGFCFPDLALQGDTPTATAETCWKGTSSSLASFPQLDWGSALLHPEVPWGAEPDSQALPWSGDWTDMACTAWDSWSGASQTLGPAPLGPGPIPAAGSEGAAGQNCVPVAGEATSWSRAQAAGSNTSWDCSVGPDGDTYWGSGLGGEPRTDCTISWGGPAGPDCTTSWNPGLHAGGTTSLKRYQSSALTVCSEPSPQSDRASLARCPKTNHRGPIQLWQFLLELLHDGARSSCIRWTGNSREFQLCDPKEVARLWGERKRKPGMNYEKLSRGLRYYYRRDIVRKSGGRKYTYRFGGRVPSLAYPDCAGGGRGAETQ
The following applies: protein: recombinant; tags: N-terminal GST; dsDNA, one strand shown. Put shortly:
as §1

The target in test [8] is T5, ELF3 (Homo sapiens, UniProt P78545 1-371).
T5 sequence: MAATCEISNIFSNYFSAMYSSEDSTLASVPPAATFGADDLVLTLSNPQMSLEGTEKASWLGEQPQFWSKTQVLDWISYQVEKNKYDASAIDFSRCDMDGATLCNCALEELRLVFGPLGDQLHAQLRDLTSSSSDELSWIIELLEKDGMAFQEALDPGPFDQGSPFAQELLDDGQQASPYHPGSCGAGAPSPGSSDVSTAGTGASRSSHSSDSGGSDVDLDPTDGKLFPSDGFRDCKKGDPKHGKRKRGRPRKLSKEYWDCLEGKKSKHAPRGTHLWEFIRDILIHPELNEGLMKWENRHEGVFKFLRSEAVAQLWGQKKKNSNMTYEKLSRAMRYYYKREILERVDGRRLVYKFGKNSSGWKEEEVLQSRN
The note with it: protein: recombinant; tags: N-terminal GST; dsDNA, one strand shown. The method, boiled down: as §1

The target of test [9] is CRX (Homo sapiens, UniProt O43186 1-299). The note with it: protein: recombinant; tags: N-terminal GST; dsDNA, one strand shown. The method, boiled down: as §1
The target in test [10] is ETV1 (Homo sapiens, UniProt P50549 1-477). The following applies: protein: recombinant; tags: N-terminal GST; dsDNA, one strand shown. Put shortly:
as §1

Test [11] addresses T6, ERF (Homo sapiens, UniProt P50548 1-548).
T6 sequence: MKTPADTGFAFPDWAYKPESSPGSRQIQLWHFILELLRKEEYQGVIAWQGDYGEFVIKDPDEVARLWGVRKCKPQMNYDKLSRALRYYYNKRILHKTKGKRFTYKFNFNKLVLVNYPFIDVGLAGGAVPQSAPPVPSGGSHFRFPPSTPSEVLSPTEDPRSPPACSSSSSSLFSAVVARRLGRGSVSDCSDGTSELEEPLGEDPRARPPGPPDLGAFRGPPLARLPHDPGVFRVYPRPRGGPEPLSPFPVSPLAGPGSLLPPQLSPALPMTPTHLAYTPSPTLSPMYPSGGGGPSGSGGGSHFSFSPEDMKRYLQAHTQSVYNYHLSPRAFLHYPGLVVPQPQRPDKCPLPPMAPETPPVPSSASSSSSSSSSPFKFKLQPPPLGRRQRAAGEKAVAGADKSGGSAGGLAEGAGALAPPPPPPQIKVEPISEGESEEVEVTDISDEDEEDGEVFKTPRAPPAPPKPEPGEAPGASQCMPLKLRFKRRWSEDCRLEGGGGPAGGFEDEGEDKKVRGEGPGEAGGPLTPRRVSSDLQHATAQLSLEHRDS
The note with it: protein: recombinant; tags: N-terminal GST; dsDNA, one strand shown. The method, boiled down:
as §1

Test [12] concerns the target T7, ETV3L (Homo sapiens, UniProt Q6ZN32 1-361).
T7 sequence: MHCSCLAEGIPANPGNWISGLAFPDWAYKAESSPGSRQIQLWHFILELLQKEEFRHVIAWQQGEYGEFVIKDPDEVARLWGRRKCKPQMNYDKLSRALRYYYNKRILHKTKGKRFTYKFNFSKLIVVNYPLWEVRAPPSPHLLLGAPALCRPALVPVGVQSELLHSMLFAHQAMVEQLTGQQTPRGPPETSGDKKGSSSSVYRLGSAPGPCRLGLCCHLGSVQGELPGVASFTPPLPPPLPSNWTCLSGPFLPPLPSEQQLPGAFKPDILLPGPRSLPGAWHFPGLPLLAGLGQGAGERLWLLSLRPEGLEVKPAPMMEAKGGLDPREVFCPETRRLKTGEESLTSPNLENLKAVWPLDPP
The following applies: protein: recombinant; tags: N-terminal GST; dsDNA, one strand shown. Put shortly: as §1

Test [13] deals with T8, ETS2 (Homo sapiens, UniProt P15036 1-469).
T8 sequence: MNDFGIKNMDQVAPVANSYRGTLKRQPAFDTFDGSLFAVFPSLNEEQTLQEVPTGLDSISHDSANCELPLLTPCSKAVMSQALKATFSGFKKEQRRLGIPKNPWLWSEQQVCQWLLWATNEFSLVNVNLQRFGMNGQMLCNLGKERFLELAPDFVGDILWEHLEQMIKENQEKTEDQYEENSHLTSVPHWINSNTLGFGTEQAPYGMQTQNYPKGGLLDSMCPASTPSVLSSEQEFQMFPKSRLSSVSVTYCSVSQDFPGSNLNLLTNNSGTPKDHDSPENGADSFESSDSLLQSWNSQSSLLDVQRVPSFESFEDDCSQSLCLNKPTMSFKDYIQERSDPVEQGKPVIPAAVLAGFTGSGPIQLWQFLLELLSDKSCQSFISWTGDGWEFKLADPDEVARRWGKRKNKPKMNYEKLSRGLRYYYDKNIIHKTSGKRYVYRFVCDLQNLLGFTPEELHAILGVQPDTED
The following applies: protein: recombinant; tags: N-terminal GST; dsDNA, one strand shown. The method, boiled down: as §1

Test [14] deals with T9, SPDEF (Homo sapiens, UniProt O95238 1-335).
T9 sequence: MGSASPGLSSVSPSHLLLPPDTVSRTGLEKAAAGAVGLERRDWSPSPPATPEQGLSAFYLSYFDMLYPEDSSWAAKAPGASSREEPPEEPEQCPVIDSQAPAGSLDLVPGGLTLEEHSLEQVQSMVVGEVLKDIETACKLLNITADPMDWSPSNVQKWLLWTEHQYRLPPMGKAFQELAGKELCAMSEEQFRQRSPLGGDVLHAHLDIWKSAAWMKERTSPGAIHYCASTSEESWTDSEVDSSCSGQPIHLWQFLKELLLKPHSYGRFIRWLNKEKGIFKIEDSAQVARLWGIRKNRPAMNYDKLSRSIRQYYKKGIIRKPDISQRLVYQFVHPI
The note with it: protein: recombinant; tags: N-terminal GST; dsDNA, one strand shown. The method, boiled down:
as §1

Test [15] addresses T10, ETV7 (Homo sapiens, UniProt Q9Y603 1-341).
T10 sequence: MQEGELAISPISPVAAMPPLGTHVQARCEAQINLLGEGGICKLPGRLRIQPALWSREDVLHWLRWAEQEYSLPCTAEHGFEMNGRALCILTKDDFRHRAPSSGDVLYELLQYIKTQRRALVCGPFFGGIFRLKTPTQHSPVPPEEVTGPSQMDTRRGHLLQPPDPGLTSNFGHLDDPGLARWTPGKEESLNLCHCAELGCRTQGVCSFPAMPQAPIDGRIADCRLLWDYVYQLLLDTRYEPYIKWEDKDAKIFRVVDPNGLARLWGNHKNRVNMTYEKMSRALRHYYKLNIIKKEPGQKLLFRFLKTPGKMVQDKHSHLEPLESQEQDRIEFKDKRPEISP
The note with it: protein: recombinant; tags: N-terminal GST; dsDNA, one strand shown. Put shortly:
as §1

Test [16] addresses T11, ELF5 (Homo sapiens, UniProt Q9UKW6-2 1-255).
T11 sequence: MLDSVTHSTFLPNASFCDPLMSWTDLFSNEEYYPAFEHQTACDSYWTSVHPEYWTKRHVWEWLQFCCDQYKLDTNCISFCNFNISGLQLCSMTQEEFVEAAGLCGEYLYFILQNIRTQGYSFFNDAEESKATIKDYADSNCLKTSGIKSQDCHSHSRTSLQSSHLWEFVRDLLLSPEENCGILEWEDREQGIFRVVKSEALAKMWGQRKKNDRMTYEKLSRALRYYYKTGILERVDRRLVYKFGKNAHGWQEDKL
The note with it: protein: recombinant; tags: N-terminal GST; dsDNA, one strand shown. The method, boiled down: as §1

Test [17] addresses T12, ETV3 (Homo sapiens, UniProt P41162-2 1-143).
T12 sequence: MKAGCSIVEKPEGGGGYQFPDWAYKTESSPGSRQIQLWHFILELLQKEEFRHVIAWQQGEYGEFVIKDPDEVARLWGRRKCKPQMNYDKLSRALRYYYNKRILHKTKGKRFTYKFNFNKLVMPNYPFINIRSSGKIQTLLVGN
The note with it: protein: recombinant; tags: N-terminal GST; dsDNA, one strand shown. Put shortly:
as §1

Test [18] deals with ETV6 (Homo sapiens, UniProt P41212 1-452). The following applies: protein: recombinant; tags: N-terminal GST; dsDNA, one strand shown. The method, boiled down: as §1
Chain of ETV6 (P41212 whole entry): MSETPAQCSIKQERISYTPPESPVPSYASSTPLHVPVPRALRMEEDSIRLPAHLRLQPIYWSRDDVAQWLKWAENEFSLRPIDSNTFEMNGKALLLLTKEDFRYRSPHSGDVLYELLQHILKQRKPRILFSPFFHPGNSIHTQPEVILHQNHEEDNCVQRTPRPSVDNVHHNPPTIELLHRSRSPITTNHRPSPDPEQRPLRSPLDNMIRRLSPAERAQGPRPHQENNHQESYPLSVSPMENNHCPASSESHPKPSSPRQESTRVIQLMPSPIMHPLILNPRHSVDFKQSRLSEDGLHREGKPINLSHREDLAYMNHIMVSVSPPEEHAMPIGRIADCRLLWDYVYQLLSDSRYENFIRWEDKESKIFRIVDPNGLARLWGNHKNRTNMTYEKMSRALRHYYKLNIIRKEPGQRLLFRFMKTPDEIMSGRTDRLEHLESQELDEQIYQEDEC

Chain of ELF4 (Q99607 whole entry): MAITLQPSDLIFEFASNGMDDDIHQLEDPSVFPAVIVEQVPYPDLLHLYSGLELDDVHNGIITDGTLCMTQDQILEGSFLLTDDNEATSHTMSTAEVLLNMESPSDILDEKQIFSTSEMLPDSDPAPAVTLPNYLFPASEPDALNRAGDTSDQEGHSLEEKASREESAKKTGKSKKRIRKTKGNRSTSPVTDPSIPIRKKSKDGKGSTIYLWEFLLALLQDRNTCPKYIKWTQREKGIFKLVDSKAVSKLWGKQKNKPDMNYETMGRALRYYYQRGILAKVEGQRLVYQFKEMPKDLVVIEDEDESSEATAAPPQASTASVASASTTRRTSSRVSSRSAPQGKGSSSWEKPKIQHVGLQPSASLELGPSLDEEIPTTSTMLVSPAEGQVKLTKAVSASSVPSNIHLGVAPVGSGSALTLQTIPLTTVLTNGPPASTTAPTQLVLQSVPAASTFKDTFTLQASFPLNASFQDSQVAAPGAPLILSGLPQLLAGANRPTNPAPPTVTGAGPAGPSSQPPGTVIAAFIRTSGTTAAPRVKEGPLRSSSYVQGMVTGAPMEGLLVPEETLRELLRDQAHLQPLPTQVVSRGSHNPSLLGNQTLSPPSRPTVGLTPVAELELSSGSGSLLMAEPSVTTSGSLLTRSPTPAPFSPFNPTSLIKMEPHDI
Chain of ETV5 (P41161 whole entry): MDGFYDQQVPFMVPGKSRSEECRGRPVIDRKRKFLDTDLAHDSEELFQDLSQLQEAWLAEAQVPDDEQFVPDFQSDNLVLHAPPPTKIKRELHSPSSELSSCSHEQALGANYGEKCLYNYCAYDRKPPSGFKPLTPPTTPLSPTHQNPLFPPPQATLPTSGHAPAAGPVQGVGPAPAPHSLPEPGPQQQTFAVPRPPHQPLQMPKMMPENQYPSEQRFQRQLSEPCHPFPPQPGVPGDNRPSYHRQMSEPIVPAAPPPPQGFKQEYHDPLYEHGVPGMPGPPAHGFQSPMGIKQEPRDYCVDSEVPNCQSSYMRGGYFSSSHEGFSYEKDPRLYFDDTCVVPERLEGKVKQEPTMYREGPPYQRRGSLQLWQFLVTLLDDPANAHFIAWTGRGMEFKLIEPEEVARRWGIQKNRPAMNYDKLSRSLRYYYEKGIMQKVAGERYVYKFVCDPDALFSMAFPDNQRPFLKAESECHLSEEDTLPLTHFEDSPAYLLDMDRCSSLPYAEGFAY
Chain of CRX (O43186 whole entry): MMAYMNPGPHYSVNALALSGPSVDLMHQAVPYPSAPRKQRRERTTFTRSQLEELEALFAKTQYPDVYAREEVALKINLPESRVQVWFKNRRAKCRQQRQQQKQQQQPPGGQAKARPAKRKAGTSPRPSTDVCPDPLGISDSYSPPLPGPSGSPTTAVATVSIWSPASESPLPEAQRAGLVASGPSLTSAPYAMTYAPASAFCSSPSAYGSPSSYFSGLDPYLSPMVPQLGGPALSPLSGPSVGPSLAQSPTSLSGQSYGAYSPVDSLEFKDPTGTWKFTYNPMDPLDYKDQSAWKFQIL
Chain of HSF1 (Q00613 whole entry): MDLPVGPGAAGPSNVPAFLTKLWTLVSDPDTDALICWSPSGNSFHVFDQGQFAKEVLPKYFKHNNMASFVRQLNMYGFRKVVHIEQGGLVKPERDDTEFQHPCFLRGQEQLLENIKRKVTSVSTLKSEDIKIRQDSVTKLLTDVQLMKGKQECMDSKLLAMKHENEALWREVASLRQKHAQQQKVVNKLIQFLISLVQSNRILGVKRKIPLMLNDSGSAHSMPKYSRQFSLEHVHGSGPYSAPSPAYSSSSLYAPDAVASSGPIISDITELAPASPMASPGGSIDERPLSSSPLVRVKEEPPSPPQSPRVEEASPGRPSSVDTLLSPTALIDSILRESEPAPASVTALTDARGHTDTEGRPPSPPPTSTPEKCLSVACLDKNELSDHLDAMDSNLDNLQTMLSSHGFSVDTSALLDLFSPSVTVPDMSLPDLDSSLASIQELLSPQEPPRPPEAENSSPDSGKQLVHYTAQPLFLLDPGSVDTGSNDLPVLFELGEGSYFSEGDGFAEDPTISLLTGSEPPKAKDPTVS
Chain of ETV1 (P50549 whole entry): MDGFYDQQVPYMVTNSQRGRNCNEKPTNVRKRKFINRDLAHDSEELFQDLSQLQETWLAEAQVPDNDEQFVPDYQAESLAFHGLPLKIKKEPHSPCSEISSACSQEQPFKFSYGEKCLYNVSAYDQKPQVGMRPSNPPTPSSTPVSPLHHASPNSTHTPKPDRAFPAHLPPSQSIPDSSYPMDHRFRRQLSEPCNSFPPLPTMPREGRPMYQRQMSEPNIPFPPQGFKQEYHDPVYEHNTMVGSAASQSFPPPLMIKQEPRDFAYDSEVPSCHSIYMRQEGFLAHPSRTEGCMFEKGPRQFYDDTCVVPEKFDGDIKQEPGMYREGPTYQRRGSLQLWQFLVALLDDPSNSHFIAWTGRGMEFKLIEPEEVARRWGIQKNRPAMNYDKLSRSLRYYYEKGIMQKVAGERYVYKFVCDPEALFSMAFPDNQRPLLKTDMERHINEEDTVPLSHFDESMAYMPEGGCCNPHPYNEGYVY

TCCGGC: the binding signal was 3.33 fold enrichment (6-mer frequency, TF over GST control) in [1]; 2.4 fold enrichment (6-mer frequency, TF over GST control) in test [2]; 1.17 fold enrichment (6-mer frequency, TF over GST control) in test [3]; 2.2 fold enrichment (6-mer frequency, TF over GST control) in test [4]; 1.95 fold enrichment (6-mer frequency, TF over GST control) in test [5]; 2.03 fold enrichment (6-mer frequency, TF over GST control) in [6]. For the same sequence, the binding signal was 2.4 fold enrichment (6-mer frequency, TF over GST control) in [7]; 1.97 fold enrichment (6-mer frequency, TF over GST control) in test [8]; 1.1 fold enrichment (6-mer frequency, TF over GST control) in test [9]; 2.31 fold enrichment (6-mer frequency, TF over GST control) in test [10]; 2.13 fold enrichment (6-mer frequency, TF over GST control) in [11]; 2.23 fold enrichment (6-mer frequency, TF over GST control) in [12]. Further, the binding signal was 2.08 fold enrichment (6-mer frequency, TF over GST control) in [13]; 3.14 fold enrichment (6-mer frequency, TF over GST control) in test [14]; 1.95 fold enrichment (6-mer frequency, TF over GST control) in [15]; 2.67 fold enrichment (6-mer frequency, TF over GST control) in test [16]; 2.32 fold enrichment (6-mer frequency, TF over GST control) in test [17]; 2.28 fold enrichment (6-mer frequency, TF over GST control) in test [18].
